Assay results as given in PubChem BioAssay AID652053 (Broad Institute, 2013).
About 930 (72%) of roughly 1,300 compounds were called active.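 How the source made its calls: active means fitted curve reaches 40% activation signal increase at or below the top valid tested concentration in every replicate test; inconclusive means replicate tests disagree in their calls; inactive means all replicate tests inactive, including effects opposite the expected signal rise.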 So high a share suggests a set chosen from earlier hits. A selection follows. Results with a measured potency or affinity are listed apart.

test: miR-122 inhibitors in Huh7 reporter cells, dose response, cell-based, Huh7 psiCHECK-miR122, Renilla luciferase, cherry-pick (AID 652053); details: 48 h; series mostly up to 35 µM; activation (miR-122 inhibition): at the top concentration

Activation (miR-122 inhibition), inactive:
C/C=C/c1ccc([C@H]2[C@@H](CO)N(c3nc(CC)cs3)[C@H]2CNC(C)C)cc1 9.8% [at 30 µM]
Cc1cc(C)cc(NC2=NC3(CCCCC3)N=C(N)N2)c1 14.3%
C/C=C/c1ccc([C@H]2[C@H](CO)N(c3nc(CC)cs3)[C@H]2CNC(C)C)cc1 9.1%
Cc1cc(N/N=C/c2ccc(O)c(C)c2O)nc(-c2ccccc2O)n1 -28.8%
CCC(=O)Nc1ccc(C(=O)Nc2cccc(C)n2)cc1 -4.08%
C[C@@H]1CN([C@@H](C)CO)C(=O)Cc2cc(NC(=O)Nc3cccc4ccccc34)ccc2O[C@@H]1CN(C)C(=O)NC1CCCCC1 16.7% [at 30 µM]
C[C@H](CO)N1C[C@H](C)[C@H](CN(C)C(=O)NC2CCCCC2)Oc2ccc(NC(=O)Nc3cccc4ccccc34)cc2CC1=O -11.8%
C[C@H](CO)N1C[C@H](C)[C@@H](CN(C)Cc2ccncc2)Oc2ccc(NC(=O)Nc3cccc4ccccc34)cc2CC1=O 27.8%
CC(C)NC(=O)Nc1ccc2c(c1)CC(=O)N([C@H](C)CO)C[C@@H](C)[C@@H](CN(C)Cc1ccc(Oc3ccccc3)cc1)O2 -16%
COc1ccc(NC(C)=O)cc1NC(C)C(=O)Nc1cc(C(F)(F)F)ccc1N1CCOCC1 (stereo unspecified) -5.66%
COc1cccc(C(=O)Nc2cc([N+](=O)[O-])ccc2N2CCN(C)CC2)c1 7.85%
CC(C)n1c(/C=C/c2ccccc2)nc2ccccc21 14%
Cc1nc2ccccc2n1S(=O)(=O)c1ccc(F)cc1 -4.04%
COc1ccc(S(=O)(=O)Nc2ccc3c(c2)COC3=O)cc1OC 9.2%
CC(=O)N1[C@H](CO)[C@H](c2ccc(C3=CCCCC3)cc2)[C@@H]1CNC(=O)CN(C)C 24.4%
Cc1ccc(C)c(CSc2nnc(-c3cccnc3)o2)c1 10.5%
COc1ccc(OC)c(Nc2cc(C)nc3nc(C)nn23)c1 6.54%
Cc1cc(OCC(O)CN2CCOCC2)cc(C)c1Cl (stereo unspecified) -7.28%
O=C(Nc1cccc([N+](=O)[O-])c1)c1ccc(CSc2ccccc2)cc1 -5.05%
Fc1ccc(-n2nnc(-c3nccs3)n2)cc1 9.99%
CCc1nc2sc3c(c2c(=O)n1NC(=O)CCl)CCCC3 -23.5%
COc1ccc(CN(C)C[C@@H]2OCCCC[C@@H](C)Oc3ccc(NC(=O)c4ccccc4)cc3C(=O)N([C@H](C)CO)C[C@@H]2C)cc1 26.6%
COc1cccc(N2CCN(C(=S)Nc3cccc(C)c3)CC2)c1 -9.75%
C/C=C/c1ccc([C@@H]2[C@@H](CO)N(c3nc(CC)cs3)[C@@H]2CNC(C)C)cc1 -14.1%
COc1ccc(CNC(=O)C(c2ccco2)N(C(=O)c2csnn2)c2cccc(C)c2C)cc1 (stereo unspecified) 14%
COc1cc(C(=S)N2CCOCC2)cc(OC)c1OC(=O)c1ccc(F)cc1 2.77%
O=C(Oc1ccc(C(=S)N2CCOCC2)cc1)c1ccc(F)cc1 -4.16%
O=C(Oc1ccc(C(=S)N2CCOCC2)cc1)c1ccccc1F -11.9%
O=C(Oc1ccc(C(=S)N2CCOCC2)cc1)c1ccccc1 -1.54%
CCOC(=O)c1ccc(NS(=O)(=O)c2ccc3[nH]c(=O)[nH]c3c2)cc1 15.1%
CC(=O)N1[C@H](CO)[C@@H](c2ccc(C3=CCCCC3)cc2)[C@@H]1CNC(=O)CN(C)C 2.05%
CCC(=O)N1[C@H](CNC(=O)CN(C)C)[C@@H](c2ccc(C3=CCCC3)cc2)[C@@H]1CO 7%
CCCNC(=O)NC[C@H]1[C@@H](c2ccc(C3=CCCC3)cc2)[C@@H](CO)N1C(C)=O 56.5%
CCCNC(=O)NC[C@H]1[C@H](c2ccc(C3=CCCC3)cc2)[C@H](CO)N1C(=O)CC 4.17%
CCCNC(=O)NC[C@H]1[C@H](c2ccc(C3=CCCC3)cc2)[C@@H](CO)N1C(=O)CC 18.1%
CCCNC(=O)NC[C@@H]1[C@H](c2ccc(C3=CCCC3)cc2)[C@@H](CO)N1C(=O)CC -9.1% [at 30 µM]
CCCNC(=O)NC[C@H]1[C@@H](c2ccc(C3=CCCC3)cc2)[C@H](CO)N1C(=O)CC 22.9%
CCCNC(=O)NC[C@@H]1[C@H](c2ccc(C3=CCCC3)cc2)[C@H](CO)N1C(=O)CC -2.66%
CN(C)Cc1cccc(-c2ccccc2)c1O 17.8%
O=S(=O)(Nc1ccncc1)c1ccc(Cl)cc1 -7.92%
COc1cc(OC)c2c(-c3cccc(-c4ccc(N(C)C)cc4)c3)cc(=O)oc2c1 32.1%
COc1ccc(-c2cccc(-c3cc(=O)oc4cc(OC)cc(OC)c34)c2)cc1 8.47%
COc1cc(OC)c2c(-c3cccc(-c4ccc(O)cc4)c3)cc(=O)oc2c1 5.68%
Cc1cc(C(=O)N2CCc3ccccc32)n(-c2ccccc2)n1 15.6%
C/C(=N\NC(=O)c1cc(-c2cccs2)nc2ccccc12)c1ccccn1 -5.64%
CC(C)n1cc(NC(=O)c2cc(-c3ccccc3)on2)cn1 -6.08%
O=C(C[C@@H]1CC[C@H]2[C@@H](COC[C@@H](O)CN2C(=O)C2CCCC2)O1)NCc1ccncc1 -14.2%
O=C(COc1ccccc1F)c1ccc(O)cc1O 15.5%
COc1ccccc1N1CCN(S(=O)(=O)c2ccc(F)cc2)CC1 -3.23%
Cc1c(C(=O)N(C)CCC#N)oc2ccc(S(=O)(=O)N3CCOCC3)cc12 -3.44%
C[C@@H]1CN([C@@H](C)CO)C(=O)c2cc(NC(=O)CCC(F)(F)F)ccc2O[C@@H]1CN(C)C(=O)Nc1ccc2c(c1)OCO2 -9%
COc1ccc(NC(=O)N(C)C[C@H]2Oc3ccc(NC(=O)Nc4ccc(C(F)(F)F)cc4)cc3CC(=O)N([C@H](C)CO)C[C@@H]2C)cc1 -1.37%
COc1ccc(NC(=O)N(C)C[C@@H]2Oc3ccc(NC(=O)Nc4ccc(C(F)(F)F)cc4)cc3CC(=O)N([C@@H](C)CO)C[C@H]2C)cc1 -1.45% [at 30 µM]
COc1ccc(NC(=O)N(C)C[C@H]2Oc3ccc(NC(=O)Nc4ccc(C(F)(F)F)cc4)cc3CC(=O)N([C@H](C)CO)C[C@H]2C)cc1 16% [at 30 µM]
COc1ccc(NC(=O)N(C)C[C@H]2Oc3ccc(NC(=O)Nc4ccc(C(F)(F)F)cc4)cc3CC(=O)N([C@@H](C)CO)C[C@H]2C)cc1 37.5%
COc1ccc(NC(=O)N(C)C[C@@H]2Oc3ccc(NC(=O)Nc4ccc(C(F)(F)F)cc4)cc3CC(=O)N([C@H](C)CO)C[C@@H]2C)cc1 8.26%
